Screening results deposited in PubChem by several laboratories.
Compounds with a hit are over-represented: about 1.1% of the library has one in this group of screens.
BJeLR lethal: BJeLR cell viability loss; BJeLR (HRASV12) viability, CellTiter-Glo ATP luminescence, 48 h; inhibition, % (concentration not given with the values); hit rate 0.17% among 300,000; AID 1554; in the data active = inhibition above about 50%; inconclusive = no clear call, values can overlap the other calls
MazF activator: increases E. coli MazEF RNase cleavage of RNA | activation, % at 20 µM | P0AE70 | hit rate 0.32% among 350,000 | FAM/BHQ RNA-DNA oligo cleavage fluorescence, 5 h; in the data active = activation above about 50%
Target sequence (P0AE70 whole entry, looked up): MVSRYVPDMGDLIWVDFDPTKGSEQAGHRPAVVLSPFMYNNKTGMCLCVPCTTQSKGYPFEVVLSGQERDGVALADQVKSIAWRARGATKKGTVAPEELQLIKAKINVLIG
PrP 5UTR inh: inhibition of PrP 5' UTR reporter expression; inhibition, % (concentration not given with the values); AID 488862; hit rate 0.35% among 340,000; cell-based PrP 5' UTR mRNA reporter, plate reader; in the data active = inhibition above about 52%; note: 0 = median of the neutral control wells
PrPC surface inh: cell surface PrPC inhibition, primary TR-FRET screen | P04156 | TR-FRET read-out | inhibition, % at 13.8 µM | hit rate 0.43% among 370,000; in the data active = inhibition above about 24%; note: 0% = median of the test wells and 100% = reference compound wells
PrP UTR cherry: prion 5' UTR mRNA inhibition, cherry-pick retest; AID 504592; hit rate 48% among 1,100; cell-based prion protein 5' UTR reporter, plate reader; shares compounds with PrP 5UTR inh; inhibition, % at 2.5 µM; in the data active = inhibition above about 54%; inconclusive = no clear call, values can overlap the other calls
The depositor's hits bear a star; i = inactive; ? = inconclusive; . = no result shown.

SMILES	BJeLR lethal	MazF activator	PrP 5UTR inh	PrPC surface inh	PrP UTR cherry
CC(C)CN1CN2CCc3ccccc3C2CS1(=O)=O (stereo not drawn)	.	.	.	6	.
COc1cccc2c1C(=O)c1c(O)c3c(c(O)c1C2=O)C[C@@](O)(C(=O)CO)C[C@@H]3O[C@H]1C[C@H](N)[C@H](O)[C@H](C)O1	75*	i	89*	-28	92*
CC(C)Nc1ccc(Nc2ccnc3cc4ccccc4cc23)cc1	44	-13	-22	-4	.
COc1ccc(-n2c(SCC(=O)N3CCCC3)nnc2-c2ccncc2)cc1	.	.	.	0	.
N/C(=N\OC(=O)c1ccc([N+](=O)[O-])cc1Cl)c1ccccn1	-2	5	65*	-6	?
Cc1nnc(NN2CCOCC2)[nH]c1=O	2	9	84*	7	-29
CCc1cc2cc3c(cc2nc1SCC(=O)Nc1c[nH]c(=O)[nH]c1=O)OCO3	-7	4	-16	-1	.
O=[N+]([O-])c1ccc(Cl)c(-c2ccc(/C=N/c3c(-c4ccco4)nc4ccccn34)o2)c1	7	95*	-8	-14	.
CN(C)CCNC(=O)c1sc2nc(-c3ccccc3)cc(C(F)(F)F)c2c1N	4	31	-25	-9	.
Cc1cc(C)c(C#N)c(SCc2nnc(-c3ccccc3)o2)n1	1	0	68*	3	67*
O=C(c1ccccc1)n1ccc(-c2cnc(-c3ccccc3)s2)n1	2	7	54*	-9	-35
COc1ccc(-n2ncc3c(SCC(=O)N4CCN(c5ccccc5OC)CC4)ncnc32)cc1	1	-8	64*	8	-26
c1ccc(-c2cc(-c3ccccc3)[n+](-c3ccccc3)c(-c3ccccc3)c2)cc1	15	14	-9	20	.
COc1ccc2cc(C(=O)CS(=O)(=O)c3ccc(Cl)cc3)c(=O)oc2c1	.	.	.	3	.
CNc1ncc(C(=O)c2ccc(Cl)c(Cl)c2)s1	-5	-5	-56	6	.
CC(C)(C)C(=O)c1c(N)[nH]c(C(=O)c2ccccc2)c1-c1ccccc1	.	.	.	0	.
Cc1ccc(NC(=O)O/N=C/c2c(C)nn(C(C)(C)C)c2C)cc1Cl	3	7	88*	-6	87*
COc1ccc(OC)c(-c2nnc3n2N=C(c2ccc(OC)c(OC4CCOC4)c2)CS3)c1 (stereo not drawn)	.	9	72*	17	81*
Cc1ccc(-n2c(SCC(=O)Nc3cccc4ccccc34)nnc2-c2cccs2)cc1	.	.	.	4	.
N[C@@H](Cc1ccccc1)C(=O)N1C[C@H]2C[C@@H](C1)c1cccc(=O)n1C2	-4	2	67*	16	-12
O=C1Cc2ccccc2C(c2ccccc2)N1 (stereo not drawn)	1	4	-18	4	.
N#CC1=C(N)NC(=S)C(C(N)=O)C1c1ccc([N+](=O)[O-])cc1 (stereo not drawn)	10	-1	-6	-10	.
COc1cccc2c1C(CO)N1C(C#N)C3CC(C(=O)O)C(C1C2)N3C (stereo not drawn)	.	-6	69*	-4	75*
CCOC(=O)[C@@]12CCCC3=C1N(CCC3)C(=O)[C@H]2CC(=O)NCc1ccc(OC)c(OC)c1	.	.	.	5	.
Cc1nn(-c2ccccc2)c(C)c1/C=N/NC(=O)c1cc(-c2ccccc2)n[nH]1	35	-4	66*	16	80*
SMILES	BJeLR lethal	MazF activator	PrP 5UTR inh	PrPC surface inh	PrP UTR cherry
COc1cc(C(=O)N2CCN(c3ccccc3)CC2)c2ccccc2n1	.	11	75*	2	88*
COc1ccc(C(=O)c2sc3nc(-c4ccccc4)ccc3c2N)cc1	.	-37	-15	.	.
CCc1cc2c(nc1CC)CCCN2CCOC	.	.	.	-4	.
N=C(N)SCP(=O)(c1ccccc1)c1ccccc1	-10	1	64*	3	3
CCn1c(C)cc(C(=O)CN2C(=O)c3ccccc3S2(=O)=O)c1C	.	2	67*	-4	69*
CCC(C)CNC(=O)c1oc(=O)c2ccccc2c1-c1ccc(C)cc1 (stereo not drawn)	.	.	.	7	.
CN1CCN(c2ccc(-c3ccc4ccccc4n3)cc2)CC1	17	0	92*	-16	91*
Cc1ccc(N2CCCCn3c2nc2c3c(=O)n(CC(=O)O)c(=O)n2C)cc1	-7	-4	58*	-2	-5
CN(CCc1ccccc1)C(=O)c1cccc(NC(=O)Cc2cccc(NC(=O)C3CCCN(C(=O)C4CC4)C3)c2)c1 (stereo not drawn)	.	2	53*	1	-59
NC(=O)c1c(N)[nH]c(C(=O)c2ccccc2)c1-c1ccc2c(c1)OCO2	.	.	.	-10	.
CCOC(=O)C1=CCN(S(=O)(=O)c2ccc(Cl)cc2)C1c1ccc(Br)cc1 (stereo not drawn)	.	.	.	2	.
CCOC(=O)C1=C(C)NC2=C(C(=O)C(C(=O)OCC)C(c3ccccc3OC)C2)C1c1ccccn1 (stereo not drawn)	-1	2	0	-8	.
COC(=O)[C@]12C[C@H](CC(=O)N3CCCC3)C(=O)N(Cc3cccc4ccccc34)C1=C[C@H](COCc1ccccc1)O[C@@H]2C	.	.	.	8	.
O=C(NC1=NCCS1)C1COc2ccccc2O1 (stereo not drawn)	10	1	72*	-2	77*
CC(C)n1nnnc1C1(C)CCSCC(=O)N1Cc1cccc(C(F)(F)F)c1 (stereo not drawn)	.	.	.	-11	.
Cc1ccc(C(=O)N2CCC[C@@H]2C(=O)N2CCC[C@H]2C(=O)NCc2ccccc2)cc1C	.	.	.	0	.
CCCCNS(=O)(=O)c1ccc(NC(=O)Cc2ccc(OC)cc2)cc1	.	-8	69*	1	10
Clc1ccc(-n2nnc(-c3nccs3)n2)cc1Cl	-6	5	-29	1	.
COC(=O)c1c(NC(=O)Cc2ccccc2)sc2c1CCN(C(C)C)C2	-15	5	-2	2	.
Cc1cc(C(=O)CN2C(=O)c3ccccc3S2(=O)=O)c(C)n1C(C)C	.	2	60*	-8	64*
Cc1ccn2c(=O)nc(SCc3cccc(C(F)(F)F)c3)nc2c1	11	7	-47	18	.
CC(C)OC(=O)c1sc2nc(-c3ccccc3)ccc2c1N	3	3	54*	-6	20
Cc1nc2c(ccc3c([N+](=O)[O-])cccc32)c(C)c1C	-1	-16	71*	-5	-53
COc1ccccc1C(=O)Nc1ccc2c(c1)nc1n2CCN(Cc2ccccc2)C1	-2	12	56*	-2	-4
OC[C@@H]1[C@@H](c2ccccc2)C(c2cccc(Cl)c2)=NN1c1ccccc1	.	-1	-5	11	.
COc1cc(OC)cc(-c2cc3nc(C)c(CCC(=O)O)c(C)n3n2)c1	.	2	54*	-3	57*
O=C(Nc1ccccc1Oc1ccccc1)NC1CCCCN(Cc2cccc(Cl)c2)C1=O (stereo not drawn)	.	.	.	9	.
Cc1ccc(C(=O)NCCCn2ccnc2)o1	10	7	73*	0	-11
COc1cc(/C=C/C(=O)NCCN2CCOCC2)cc(OC)c1OC	1	5	-17	1	.
